Measured values published in the supplement of paper PMC10600219.
Counter-ions that a name gives are not always drawn. The full ranking holds about 2,800 compounds; the median of “cell viability relative to vehicle” is about 0.98, and the lowest 2% start at about 0.45. The sample holds the lowest values, similar compounds and a random draw of the others, so the mix is not that of the screen.

These compounds were tested on NCI-H2228 alectinib-DTP (assay: cell viability relative to vehicle (fraction of vehicle); NCI-H2228 is an ALK-positive lung cancer line and DTP means drug-tolerant persister; higher = less growth inhibition). Conditions: 100 nM; treatment time 6 days.
Method in brief: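 Drug-tolerant persister NCI-H2228 cells, produced by 13 days in 1000 nM of a targeted drug, and their parental counterparts were seeded into 384-well plates and, the following day, given the 3114-agent TargetMol anti-cancer compound library at 100 nM or DMSO vehicle. After 6 days, the CellTiter-Glo 3D Cell Viability Assay was used to read ATP. Each entry reports viability compared with vehicle-treated cells.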
`CS(=O)(=O)Nc1ccc([N+](=O)[O-])cc1OC1CCCCC1` gave a cell viability of 1.12.
With `Cc1ccc(/C(=C\CN2CCCC2)c2ccccn2)cc1` [Triprolidine hydrochloride] the cell viability was 1.18.
With `C/C(=N\NC(=S)N1CCC1)c1ccccn1` the cell viability was 0.362.
In the case of `S=C(N/N=C1/CCCc2cccnc21)N1CCN(c2ccccn2)CC1`, the cell viability was 1.09.
Compound `Cn1c(O)c(C2=c3ccccc3=NC2=O)c2ccccc21` [Methylisoindigotin] has a cell viability of 0.85.
`CC(C)=CCc1cc2c(cc1O)oc(=O)c1c3ccc(O)cc3oc21` [Psoralidin] was tested, and the cell viability was 1.15.
With `CC(C)c1nc(CN(C)C(=O)N[C@@H](CCN2CCOCC2)C(=O)N[C@H](CC[C@H](Cc2ccccc2)NC(=O)OCc2cncs2)Cc2ccccc2)cs1` [Cobicistat] the cell viability was 1.02.
With `CC(C)C[C@H](NC(=O)[C@H](CCc1ccccc1)NC(=O)CN1CCOCC1)C(=O)N[C@@H](Cc1ccccc1)C(=O)N[C@@H](CC(C)C)C(=O)[C@@]1(C)CO1` [Carfilzomib] the cell viability was 0.116.
For `COc1ccc(C[C@H](NC(=O)[C@H](C)NC(=O)CN2CCOCC2)C(=O)N[C@@H](Cc2ccccc2)C(=O)C2(C)CO2)cc1` (stereo in doubt), the cell viability was 1.03.
`N[C@@H](CSCCB(O)O)C(=O)O` gave a cell viability of 0.835.
For `O=C(O)Cn1c2c(c3cc(F)ccc31)CN(C(=O)c1cccc3ccccc13)CC2` [Setipiprant], the cell viability was 1.18.
`CC(C)(C)c1ccc(C(=O)NC(=S)Nc2ccc(N)cc2)cc1` [Tenovin3] showed a cell viability of 0.734.
`CCCCCCCCCCCCCC(=S)NCCCC[C@H](NC(=O)OCc1ccccc1)C(=O)Nc1ccccc1` [Thiomyristoyl] gave a cell viability of 1.11.
In the case of `C/C=C1\NC(=O)[C@H]2CSSCC/C=C/[C@H](CC(=O)N[C@H](C(C)C)C(=O)N2)OC(=O)[C@H](C(C)C)NC1=O` [Romidepsin], the cell viability was 0.116.
Compound `O=c1nc(N2CCN(CC3CCCCC3)CC2)sc2c([N+](=O)[O-])cc(C(F)(F)F)cc12` has a cell viability of 0.985.
Compound `CCC(Sc1nnc2c(n1)[nH]c1ccccc12)C(=O)N1c2ccccc2Sc2ccccc21` (centres undefined) [Inauhzin] has a cell viability of 1.06.
Compound `CCc1c2c(nc3ccc(O)cc13)-c1cc3c(c(=O)n1C2)COC(=O)[C@]3(O)CC` has a cell viability of 0.263.
`CC[C@@]1(O)C(=O)OCc2c1cc1n(c2=O)Cc2cc3cc(O)ccc3nc2-1` [Hydroxy Camptothecine] gave a cell viability of 0.255.
For `CC[C@@]1(O)C(=O)OCc2c1cc1n(c2=O)Cc2cc3cc(O)ccc3nc2-1` [10-Hydroxycamptothecin], the cell viability was 0.304.
`CC[C@@]1(O)C(=O)OCc2c1cc1n(c2=O)Cc2cc3c(CN(C)C)c(O)ccc3nc2-1` [Topotecan hydrochloride] showed a cell viability of 0.245.
`CCc1c2c(nc3ccc(OC(=O)N4CCC(N5CCCCC5)CC4)cc13)-c1cc3c(c(=O)n1C2)COC(=O)[C@]3(O)CC` [Irinotecan hydrochloride trihydrate] gave a cell viability of 1.05.
`CCc1c2c(nc3ccc(OC(=O)N4CCC(N5CCCCC5)CC4)cc13)-c1cc3c(c(=O)n1C2)COC(=O)[C@]3(O)CC` [Irinotecan] was tested, and the cell viability was 1.07.
In the case of `COc1ccc(S(=O)(=O)NCc2ccc(C(=O)NCCc3ccc(Cl)cn3)cc2)cc1`, the cell viability was 1.14.
In the case of `CN1CCN(c2ccc(C(=O)Nc3cc(-c4cccc(NS(=O)(=O)c5ccccc5)c4)[nH]n3)cc2)CC1`, the cell viability was 0.98.
With `CC(C)Cc1ccc(-c2nc(-c3ccc(CN4CC(C(=O)O)C4)c(F)c3)no2)cc1` [S1p-receptor-agonist-1] the cell viability was 1.03.
In the case of `OC(CCN1CCCCC1)(c1ccccc1)C1CCCCC1` (racemic) [DL-trihexyphenidyl hydrochloride], the cell viability was 0.964.
`CCCC[S+]([O-])c1sc2nc(-c3cccs3)cc(-c3ccccc3)c2c1N` (centres undefined) was tested, and the cell viability was 1.
In the case of `Nc1c(S(=O)(=O)c2ccccc2)c2nc3ccccc3nc2n1-c1ccc(F)cc1`, the cell viability was 1.11.
For `Cc1cccc(C)c1N(CC(=O)Nc1ccc(-c2ncon2)cc1)C(=O)C1CCS(=O)(=O)CC1` [Amenamevir], the cell viability was 0.926.
`CC(C)=CC(=O)CCC(=O)N1CCN(Cc2cc3nc(-c4cccc5[nH]ncc45)nc(N4CCOCC4)c3s2)CC1` was tested, and the cell viability was 0.892.
With `O=C1Nc2ccccc2/C1=C/c1ccc(F)cc1` the cell viability was 1.04.
Compound `N#Cc1c(-c2ccccc2)cc(-c2cc(Br)ccc2O)[nH]c1=O` has a cell viability of 0.907.
With `CC/C(=C(/c1ccc(/C=C/C(=O)O)cc1)c1ccc2[nH]ncc2c1)c1ccc(F)cc1Cl` the cell viability was 1.07.
`CCOC(=O)c1c(C)[nH]c(C=C2C(=O)Nc3ccccc32)c1C` [VEGFR2 Kinase Inhibitor I] gave a cell viability of 1.19.
For `COc1c(O[C@@H]2O[C@H](CO)[C@@H](O)[C@H](O)[C@H]2O)cc2occ(-c3ccc(O)cc3)c(=O)c2c1O` [Tectoridin], the cell viability was 1.03.
`Cc1[nH]c2ccccc2c1CCNCc1ccc(/C=C/C(=O)NO)cc1` [Panobinostat] showed a cell viability of 0.22.
`Cc1[nH]c2ccccc2c1CCNC(=O)c1cccs1` gave a cell viability of 0.919.
`CN(C)Cc1ccc(S(=O)(=O)n2ccc(/C=C/C(=O)NO)c2)cc1` [Resminostat hydrochloride] showed a cell viability of 1.15.
For `Cc1ccc(S(=O)(=O)Nc2cc(C(F)(F)F)ccc2C(=O)Nc2nc(-c3ccccc3)cs2)cc1`, the cell viability was 0.852.
For `CCC(=O)O[C@]1(C(=O)CO)CC[C@H]2[C@@H]3CCC4=CC(=O)CC[C@]4(C)[C@H]3CC[C@@]21C` [17 alpha-propionate], the cell viability was 0.936.
With `NC[C@H]1OB(O)c2c(OCCCO)cccc21` [Epetraborole hydrochloride] the cell viability was 1.11.
`Cc1cc(O)c(-c2ccc(C(C)CN)cc2)c2c1[nH]c(=O)c1sccc12` (centres undefined) gave a cell viability of 0.15.
With `O=C1C[C@@H](c2ccccc2)Oc2cc(O)cc(O)c21` [Pinocembrin] the cell viability was 0.964.
`C[C@H](CCOc1cccc(CC(=O)O)c1)N(Cc1cccc(C(F)(F)F)c1Cl)CC(c1ccccc1)c1ccccc1` was tested, and the cell viability was 0.781.
Compound `C=C1CC[C@H]2C(=C)CC[C@H]3C(=C)C(=O)O[C@@H]3[C@@H]12` [Dehydrocostus Lactone] has a cell viability of 0.984.
With `CC(C)=CCC[C@](C)(O)[C@H]1CC[C@]2(C)[C@@H]1[C@H](O)C[C@@H]1[C@@]3(C)CC[C@H](O)C(C)(C)[C@@H]3CC[C@]12C` [(20S)-Protopanaxadiol] the cell viability was 0.908.
`Cc1c(-c2ccc(N3CCc4cccc(C(=O)Nc5nc6ccccc6s5)c4C3)nc2C(=O)O)cnn1CC12CC3CC(CC(C3)C1)C2` showed a cell viability of 0.806.
`CCn1cc(C(=O)O)c(=O)c2c(N)c(F)c(NC3CCCCC3)cc21` showed a cell viability of 1.1.
`Cc1ccc(S(=O)(=O)Cc2nc(-c3ccc(C(=O)NCc4cccnc4)cc3)oc2C)cc1` showed a cell viability of 0.955.
`O=C(NCc1ccc(S(=O)(=O)c2cc(F)cc(F)c2)cc1)c1ccc2nccn2c1` was tested, and the cell viability was 0.34.
Compound `CC1(C)CC[C@]2(C(=O)O)CCC3=C([C@@H](CCl)C[C@@H]4[C@@]5(C)C[C@H](O)[C@H](O)[C@@](C)(C(=O)O)[C@@H]5CC[C@@]34C)[C@@H]2C1` [Senegenin] has a cell viability of 0.889.
For `COCc1c(-c2ccc(NC(=O)Nc3cc(C(F)(F)F)ccc3F)c(F)c2)c2c(N)ncnn2c1CN1CCOCC1`, the cell viability was 0.632.
`C[C@@H]1CC[C@@]2(NC1)O[C@H]1C[C@H]3[C@@H]4CC=C5C[C@@H](O[C@@H]6O[C@H](CO)[C@@H](O[C@@H]7O[C@@H](C)[C@H](O)[C@@H](O)[C@H]7O)[C@H](O)[C@H]6O[C@@H]6O[C@@H](C)[C@H](O)[C@@H](O)[C@H]6O)CC[C@]5(C)[C@H]4CC[C@]3(C)[C@H]1[C@@H]2C` [Solamargine] showed a cell viability of 1.06.
In the case of `COc1ccc(-c2ccc3c(N4CCOCC4)nc(N4C[C@@H](C)O[C@@H](C)C4)nc3n2)cc1CO`, the cell viability was 0.765.
Work on `COc1ccc(-c2ccc3c(N4CCOC[C@@H]4C)nc(N4CCOC[C@@H]4C)nc3n2)cc1CO` yielded a cell viability of 0.377.
With `CNC(=O)c1cccc(-c2ccc3c(N4CCOC[C@@H]4C)nc(N4CCOC[C@@H]4C)nc3n2)c1` [Vistusertib] the cell viability was 0.594.
`COc1ccc([C@@H]2OC[C@H]3[C@@H]2CO[C@@H]3c2ccc3c(c2)OCO3)cc1OC` [Fargesin] showed a cell viability of 1.11.
`O=C1c2cccc(O)c2C(=O)c2c(O)cccc21` [Antrapurol] gave a cell viability of 0.878.
`O=C1c2c(O)ccc(O)c2C(=O)c2c(NCCNCCO)ccc(NCCNCCO)c21` [Mitoxantrone] was tested, and the cell viability was 0.386.
Compound `NCCNc1ccc(NCCN)c2c1C(=O)c1ccncc1C2=O` [Pixantrone dimaleate] has a cell viability of 0.661.
In the case of `CC(C)=CCc1c(O)ccc(C(=O)/C=C/c2ccc(O)cc2)c1O` [Isobacachalcone], the cell viability was 1.01.
In the case of `Cc1ccc([N+](=O)[O-])cc1S(=O)(=O)N(C)/N=C/c1cnc2ccc(Br)cn12` [PIK-75  hydrochloride], the cell viability was 0.201.
`Cc1ccc([N+](=O)[O-])cc1S(=O)(=O)N(C)/N=C/c1cnc2ccc(Br)cn12` gave a cell viability of 0.172.
With `CC(C)n1cnc2c(NCc3ccccc3)nc(NCCCO)nc21` [Bohemine] the cell viability was 0.951.
For `C=CCSC[C@H](N)C(=O)O` [S-allyl-L-cysteine], the cell viability was 1.06.
`CC(C)=CC[C@H](O)C1=CC(=O)c2c(O)ccc(O)c2C1=O` [Alkannin] was tested, and the cell viability was 0.957.
`CC1=C(C(=O)Nc2ccc3[nH]ncc3c2)C(c2ccc(F)c(C(=O)NCc3ccccn3)c2)NC(=O)N1` (centres undefined) showed a cell viability of 1.
In the case of `CC(C)(C#N)c1ccc(N2C(=O)OCc3cnc4ccc(-c5cnc6ccccc6c5)cc4c32)cc1`, the cell viability was 0.925.
In the case of `Cn1c(=O)n(-c2ccc(C(C)(C)C#N)cc2)c2c3cc(-c4cnc5ccccc5c4)ccc3ncc21` [Dactolisib], the cell viability was 0.435.
`CO[C@@H](C)Cn1c(=O)n(C)c2cnc3ccc(-c4cncc(C(C)(C)O)c4)cc3c21` showed a cell viability of 0.513.
`O[C@@H]1[C@@H](O)[C@@H](OC/C=C/c2ccccc2)O[C@H](CO[C@@H]2OC[C@H](O)[C@H](O)[C@H]2O)[C@H]1O` [Rosavin] was tested, and the cell viability was 0.944.
For `C[C@@H]1CC(=O)Nc2cccc(-c3ccc4c(c3)c(-c3cnn(C)c3)nn4C)c2N1`, the cell viability was 1.01.
`O=C(Nc1nc(-c2ccc(O)c(O)c2)c(-c2ccccc2)s1)c1ccc(O)c(O)c1` was tested, and the cell viability was 1.03.
`CS(=O)(=O)Nc1cc(-c2ccc3ncnc(Nc4ccc(F)c(Cl)c4)c3c2)cnc1Cl` was tested, and the cell viability was 0.997.
Compound `COc1ncc(-c2ccc3nccc(-c4ccnnc4)c3c2)cc1NS(=O)(=O)c1ccc(F)cc1F` [Omipalisib] has a cell viability of 0.261.
In the case of `CCCS(=O)(=O)Nc1ccc(F)c(C(=O)c2c[nH]c3ncc(-c4ccc(Cl)cc4)cc23)c1F` [Vemurafenib], the cell viability was 1.12.
`Nc1ccccc1C(=O)C[C@H](N)C(=O)O` [L-Kynurenine] gave a cell viability of 0.987.
`N#CCC(C1CCCC1)n1cc(-c2ncnc3[nH]ccc23)cn1` (centres undefined) was tested, and the cell viability was 1.16.
`CN1CCN(c2cc(-c3ccccc3)nc(N)n2)CC1` gave a cell viability of 1.09.
`CN1CC(=O)N2[C@H](c3ccc4c(c3)OCO4)c3[nH]c4ccccc4c3C[C@@H]2C1=O` [Tadalafil] was tested, and the cell viability was 0.916.
`COC(=O)c1ccc([C@H]2c3[nH]c4ccccc4c3C[C@H](C(=O)OC)N2C(=O)CCl)cc1` showed a cell viability of 0.0417.
`COC(=O)[C@@H]1[C@H]2C[C@H]3c4[nH]c5ccccc5c4CCN3C[C@@H]2CC[C@@H]1O` [Yohimbine hydrochloride] was tested, and the cell viability was 1.22.
`CCCNC(=O)c1cn2ncnc(Nc3cc(C(=O)NC4CC4)ccc3C)c2c1C` showed a cell viability of 1.03.
In the case of `COc1ccc(-c2ccccc2)cc1NS(=O)(=O)c1cc(Cl)cc(Cl)c1O`, the cell viability was 0.883.
